From PubChem BioAssay
This excerpt belongs to a sample that is enriched for hits.
Tg IFNy HTS: T. gondii growth inhibition with IFN-gamma, primary screen, cell-based | activity change, negative = inhibition, % (concentration not given with the values) | actives 3.8% (n = 69,000) | Toxoplasma gondii growth in IFN-gamma-treated host cells; active compounds read low; in the data active = activity change below about -70%, passing the limit was not always enough;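 also: host cells are HeLa cells infected with Toxoplasma gondii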
Of the large screens only hits and unclear results are named; the others gave an inactive call; ! = repeats disagree.

NC(=O)C1CCCc2c1[nH]c1ccc(Cl)cc21 (centres undefined)	none
COc1ccc(-c2nc(NCCCN3CCN(C)CC3)c3ccccc3n2)cc1	none
Cc1cccc(C(=O)N2CCC3(CC2)Nc2ccc(Cl)cc2-n2cccc23)c1	none
Cc1nnc(SCCCNC(=O)CC2COCCN2)s1 (centres undefined)	none
CC(C)Oc1ccc(C(=O)NCCc2csc(-c3cccc(F)c3)n2)cc1	none
c1ccc(COC2CCCN(Cc3ccsc3)C2)nc1 (centres undefined)	none
C[C@H](CO)N1C[C@H](C)[C@@H](CN(C)C(=O)[C@H](Cc2ccccc2)N(C)C)OCc2ccccc2-c2c(n(C)c3ccccc23)C1=O	none
O=C(Cn1ncc2c(N3CCN(c4ccccn4)CC3)ncnc21)NCc1ccc(F)cc1	Tg IFNy HTS -100
O=C(Cn1c(=O)ccc2cc(S(=O)(=O)N3CCCC3)ccc21)Nc1ccc(F)cc1	none
Cc1cc(C)n(C)c(=O)c1C(=O)N1CCOC(C(F)(F)F)C1 (centres undefined)	none
CCOc1ccccc1CNC(=O)c1nc(N2CCOCC2)c2ccccc2n1	none
C[C@H](CO)N1C[C@H](C)[C@H](CN(C)Cc2ccncc2)OCCCC[C@H](C)Oc2ccc(NS(=O)(=O)c3ccc(Cl)cc3)cc2C1=O	none
Cc1ccc(C2(O)C(=O)N(Cc3nc(-c4ccccc4)oc3C)c3ccccc32)cc1 (centres undefined)	none
CC(=O)O[C@@H]1CC2C(C)(C)[C@H](O)CC[C@]2(C)C2CC[C@@]3(C)[C@H](c4ccoc4)OC(=O)C4OC43[C@@]21C (some centres undefined)	Tg IFNy HTS -71
CC(=O)N1C2CCN(Cc3ccsc3)CC2C[C@H]1Cn1cncn1 (some centres undefined)	none
COc1cccc(-c2nc(Cn3nnc(C(=O)Nc4cc(F)ccc4C)c3C)c(C)o2)c1OC	none
Cn1c(=O)n(C)c2cc(CNC(=O)CC3COCCN3)ccc21 (centres undefined)	none
COc1ccc(-c2cn(CC3CCS(=O)(=O)C3)nn2)cc1OC (centres undefined)	none
CN(Cc1ccnc2ccccc12)C(=O)c1cccc(Cn2cccn2)c1	none
CNC(=O)c1ccc(Nc2ncc(C(F)(F)F)c(NCc3nccnc3N(C)S(C)(=O)=O)n2)cc1	Tg IFNy HTS -85
Cc1ccc(C)c(NC(=O)c2ccc(Nc3nnc(C)c4ccccc34)cc2)c1	Tg IFNy HTS -88
Cc1[nH]c2ccccc2c1C(=O)C(=O)NC1CC(=O)N(c2ccc3c(c2)OCCO3)C1 (centres undefined)	none
CS(=O)(=O)N(CCCC(=O)NCc1ccco1)c1cc(Cl)ccc1Cl	none
CCOCC(C)(C)NC(=O)CC(=O)Nc1cc(C)cc(C)c1	none
CC(=O)Nc1ccc(C(=O)N(c2ccc(C)cc2)C2(C(=O)NCc3ccccc3)CCN(C(C)=O)CC2)cc1	none
Cc1noc(C)c1CN1CCC2(CC(=O)N(c3cccc(C#N)c3)C2)C1 (centres undefined)	none
CC1CCCCN1C(=O)c1cc(-c2cnc(-c3ccccc3)nc2)cn1C (centres undefined)	none
CO[C@@H]1[C@H](N(C)C(=O)c2ccccc2)C[C@H]2O[C@]1(C)n1c3ccccc3c3c4c(c5c6ccccc6n2c5c31)C(=O)NC4	Tg IFNy HTS -84.2
CCc1nc2cc(NC(=O)COc3ccc4nsnc4c3)ccc2n1C	none
Cc1nc2ccccc2nc1SCC(=O)Nc1ccccc1OC(C)C	Tg IFNy HTS -87.7
COc1ccc(Nc2nc(-c3nnc(-c4ccc(F)cc4)o3)nc3ccccc23)cc1	none
Cc1ccc2nc(NC(=O)C(C)(C)C)[nH]c(=O)c2c1	none
CCc1c(C)nn(CC(=O)NCc2nn(C)c3ccc(C)cc23)c1C	none
Cc1nnc(Sc2c(N)n(C)c(=O)[nH]c2=O)s1	none
CC(=O)NCC(=O)N1[C@@H]2CC[C@H]1c1ccc(Nc3ncc(C(F)(F)F)c(NC4CCC4)n3)cc12	Tg IFNy HTS -73.9
COc1ccc(-c2c(C)nn3cc(C(=O)c4ccccc4O)cnc23)cc1	none
COc1ccc(-c2nc(CCNC(C)=O)cs2)cc1	none
O=C(Cn1ncc2c(N3CCCC3)ncnc21)Nc1ccc(F)cc1F	none
O=C(Cn1ncc2c(N3CCCC3)ncnc21)NCc1ccncc1	none
CS(=O)(=O)c1cccc(C(=O)Oc2ccccc2)c1	none
CC(=O)N1CCCn2nc(C(=O)NCc3nc4ccccc4[nH]3)cc2C1	none
Cc1ccc(-c2nc(CCNC(=O)c3ccc(C)c(C)c3)cs2)cc1	none
CCn1c(C2CCN(C(=O)C3CC(=O)c4ccccc43)CC2)nn(C)c1=O (centres undefined)	none
COc1cccc(NC(=O)Cn2c(=O)ccc3cc(S(=O)(=O)N4CCCC4)ccc32)c1	none
COc1ccccc1N1CCN(Cc2nc(-c3ccc(Br)cc3)cs2)CC1	Tg IFNy HTS -71.9
O=c1c(-c2cc(O)c(O)c(O)c2)coc2cc(O)c(O)c(O)c12	none
Cc1ccc(NC(=O)c2sc3nc(-c4cc5cc(Cl)ccc5oc4=O)[nH]c(=O)c3c2C)c(C)c1	none
Cc1ccc(C2(O)CCN(CC(=O)N3C[C@@H](C)O[C@@H](C)C3)CC2)nc1	none
O=C(c1ccco1)N1CCc2c([nH]c3ccccc23)C1c1cccnc1 (centres undefined)	none
O=C(NCCc1csc(-c2cccc(F)c2)n1)C(=O)Nc1cccc(Cl)c1	none
CN1[C@@H](C(=O)NCc2ccccn2)C[C@@H](c2cccs2)NS1(=O)=O	none
Cc1nc(NC(=O)CSc2nnc(C(C)C)n2C)sc1C	none
Cc1cc(C)c2[nH]c(=O)c(C(c3nnnn3C(C)(C)C)N3CCc4ccccc43)cc2c1 (centres undefined)	none
O=C(Nc1ccncc1)c1cc([N+](=O)[O-])ccc1Cl	Tg IFNy HTS -81.7
CCN1c2cc(Cl)ccc2C(=O)NC12CCN(C(=O)NCc1ccccc1)CC2	none
Cn1cnc(S(=O)(=O)N2CCC(c3csc(N)n3)CC2)c1	none
Nc1nc(Nc2ccccc2)nc2c1ncn2C1OC(CO)C(O)C1O (centres undefined)	none
O=C(NCc1ccc(N2CCOCC2)cc1)c1csc(-c2ccc(N3CCCC3)nc2)n1	none
Cc1ccc(S(=O)(=O)c2cnc(N3CCC(C(N)=O)(N4CCCCC4)CC3)nc2N)cc1	none
CCc1ccccc1NC(=O)N1CCC2(CC1)Nc1cc(F)ccc1-n1cccc12	none
Cc1cccc(-c2nnc(-c3nc(NCCc4ccco4)c4ccccc4n3)o2)c1	Tg IFNy HTS -100
COc1ccccc1N(Cc1nc(-c2ccc(OC(C)C)cc2)oc1C)S(=O)(=O)c1ccccc1	none
CC(=O)O[C@@H]1C[C@H]2C(C)(C)C(=O)C=C[C@]2(C)[C@H]2CC[C@@]3(C)[C@H](c4ccoc4)OC(=O)[C@H]4O[C@]43[C@@]21C	none
CCC1CN(C(=O)c2ccc(-c3ccc(OC)nc3)nc2)CCN1C(C)C (centres undefined)	none
COc1ccccc1OC1CN(Cc2cccc(OC)c2O)C1	none
FC(F)(F)C(OCc1n[nH]c(Cc2ccccc2)n1)c1ccccc1 (centres undefined)	none
O=c1n(CC2CCCO2)nc(C2CCNCC2)n1Cc1ccccc1 (centres undefined)	none
CC1(CNC(=O)CNS(=O)(=O)c2ccc3c(c2)OCCCO3)COC1	none
Cc1noc(C)c1CN1CCC2(CCC(=O)N2CCN(C)C)CC1	Tg IFNy HTS -82
CC(=O)Nc1ncc(-c2cccc(C3CCCN(C(=O)OC(C)(C)C)C3)n2)s1 (centres undefined)	none
C[C@H](CO)N1C[C@H](C)[C@@H](CN(C)Cc2ccc(F)cc2)Oc2cc(C#CC(C)(C)O)ccc2S1(=O)=O	Tg IFNy HTS -94.8
C=CCN1CC[C@H]2CN(Cc3ccsc3)C[C@H]2C1=O	none
Cc1oc(-c2ccc(C(=O)N(C)Cc3ccccc3)cc2)nc1CN1CCN(c2ccccc2)CC1	Tg IFNy HTS -94
C[C@H]1CN([C@@H](C)CO)S(=O)(=O)c2ccc(C#CC3(O)CCCC3)cc2O[C@H]1CN(C)C(=O)Nc1cccc(F)c1	none
Cc1cc(SCC(=O)Nc2ccccc2)nc(SCc2ccc(Cl)cc2)n1	none
CC(C)c1cc(C2CCCN2C(=O)Cn2nc(C(F)(F)F)c3c2CCCC3)on1 (centres undefined)	none
